Most compounds without a hit are left out; they make up all but 1.8% or so of the library.
JMJD2E inh = qHTS Assay for Inhibitors of Human Jumonji Domain Containing 2E (JMJD2E); 230,000 tested, 1.6% active; Potency, µM (doses to about 57.1 µM), for the others: top-dose activity change, negative = inhibition, usual class: inhibitors; AID 2147, 2009; Lysine-specific demethylase 4E (Homo sapiens), B2RXH2; JMJD2E catalytic domain, FDH-coupled NADH fluorescence (FDH is formaldehyde dehydrogenase);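 also: 0% = wells with enzyme and -100% = buffer wells without enzyme; nearly all actives have a fitted effect of over 50% in size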
Target sequence (B2RXH2 1-337 limits assumed): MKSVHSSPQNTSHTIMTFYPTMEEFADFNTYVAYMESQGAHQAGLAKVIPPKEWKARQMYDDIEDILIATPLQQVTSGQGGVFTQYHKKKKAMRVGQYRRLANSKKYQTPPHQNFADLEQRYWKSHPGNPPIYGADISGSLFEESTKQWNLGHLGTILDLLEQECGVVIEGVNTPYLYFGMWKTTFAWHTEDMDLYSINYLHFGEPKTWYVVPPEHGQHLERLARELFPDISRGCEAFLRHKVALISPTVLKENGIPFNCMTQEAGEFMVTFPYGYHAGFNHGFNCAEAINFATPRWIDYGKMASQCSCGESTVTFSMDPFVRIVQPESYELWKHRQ
HTT ATP protect = qHTS Multiplex Assay to Identify Dual Action Probes in a Cell Model of Huntington: Cytoprotection (ATP); PC12 HTT-Q103 induced, cytoprotection, ATP luminescence, 40 h; 230,000 tested, 0.14% active; Potency, µM (highest dose often 56.4 µM), for inactives: cytoprotection (ATP increase), hits mostly activators; also: % of control where 0% means no effect; nearly all actives have a fitted effect of over 45% in size
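PC12 cells with ecdysone-inducible HTT exon 1 Q103-GFP, induced with 100 nM tebufenozide and co-treated with library compounds in a dose series (1536-well, 1500 cells/well). Cytoprotection read as ATP content by ATPlite luminescence.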
HttQ103 aggreg = qHTS Multiplex Assay to Identify Dual Action Probes in a Cell Model of Huntington: Aggregate Formation (GFP); PC12 HttQ103-GFP aggregates, Acumen cytometry, 40 h; Potency, µM (doses to about 46.1 µM), for the others: at the top dose activity change, negative = inhibition, hits mostly inhibitors; 220,000 tested, 1.1% active; AID 1688, 2009; also: % is scaled to controls: 0 for no effect and ±100 for the full control effect; nearly all actives have a fitted effect of over 60% in size
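PC12 cells with ecdysone-inducible HTT exon1 Q103-GFP, induced by 100 nM tebufenozide, given compounds in a concentration series. GFP aggregates (1–25 um, 6 SD above background) counted in lysates by laser-scanning cytometry, 488 nm excitation.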
L3MBTL1 inh = qHTS Assay for the Inhibitors of L3MBTL1; Potency, µM (titrated, usually from 57.1 µM), for the others: at the highest dose activity, negative = inhibition, usual class: inhibitors; Lethal(3)malignant brain tumor-like protein 1 (Homo sapiens), Q9Y468; AlphaScreen L3MBTL1–H3K9me1 peptide binding; 230,000 tested, 0.66% active; also: % is scaled to controls: 0 for no effect and ±100 for the full control effect; nearly all actives have a fitted effect of over 60% in size
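AlphaScreen proximity signal between nickel-chelate acceptor and streptavidin donor beads (final 10 ug/mL) reports binding of 50 nM L3MBTL1 to 75 nM biotin-H3 K9me1 peptide; complex incubated with compounds 30 min at room temperature; cefsulodin titration as control.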
Starred values were filed as active, the others as inactive; u = inconclusive; x = no result shown; [ ] = dose if it differs, or a comment. Unless noted, calls follow the shape of the dose curve; as a rule, active = well fitted curve in the direction sought with a large enough effect; inconclusive = small, poorly fitted or top-dose-only effect, or another doubt; inactive = no such curve, though single readings can be large; an effect the other way counts as inactive or inconclusive. Potency is read from the fitted curve at half-maximal effect.

SMILES	JMJD2E inh	HTT ATP protect	HttQ103 aggreg	L3MBTL1 inh
CCN(CC)c1ccc(/C=N/NC(=O)CCC(=O)NCc2ccccc2)c(O)c1	25.1µM*	x	u	-12.8%
COCc1cc(CN2CCCC2)c(O)c2ncccc12	3.55µM*	-94.3%	u	10µM*
COc1ccc(CCNC(=S)N2CCC(Cc3ccccc3)CC2)cc1OC	-9.3%	-62.9%	22.4µM*	-7.7%
Cc1ccccc1OC(=O)n1c(=S)oc2cc(Cl)ccc21	28.2µM*	-17.1%	u	x
N#Cc1ccc(N=c2ssnc2Cl)cc1	u	-79.9%	3.8%	5.7%
N[C@H](C(=O)O)c1nn[nH]n1	20µM*	-45.6%[1.9 µM]	x	x
CC1CCC2C(=O)OC(CO)CN2C1c1ccc(Br)cc1 (stereo not drawn)	x	-15.8%[10 µM]	x	x
COC(=O)[C@H](COC(C)(C)C)NC(=O)O[C@@H]1C(=O)c2ccc(OC)cc2O[C@H]1c1ccc2c(c1)OCO2	-14.9%	x	x	x
O=C(N/N=C/c1ccc(O)cc1)c1cccc(C(F)(F)F)c1	-0.5%	-5.8%[10 µM]	8.9%	-5.5%
COC(=O)c1c(N)n(-c2ccc(NC(C)=O)cc2)c2nc3ccccc3nc12	u	0.0%	-17.6%	x
COc1c(O)cc2c(=O)oc3c(OC)c(O)cc4c(=O)oc1c2c34	7.08µM*	-5.6%	x	x
c1cc2c3c(cccc3c1)NC1(CCC3(CC1)Nc1cccc4cccc(c14)N3)N2	u	-2.9%[10 µM]	8.4%[9.22 µM]	u
CCCC(=O)NC(c1ccccc1OC)c1ccc2cccnc2c1O (stereo not drawn)	31.6µM*	-73.3%[10 µM]	u	u
CC(NC(=O)Nc1nnc(C(F)(F)F)s1)(C(F)(F)F)C(F)(F)F	-1.6%	-59.3%	2.24µM*	10.4%
CCOC(=O)C(C(=O)OCC)C1N=C(N)N=C2Oc3ccccc3N21 (stereo not drawn)	u	9.3%[10 µM]	3.16µM*	x
Cn1c(NC(=O)c2ccc(F)cc2)nc2ccccc21	x	x	x	3.1%
O=C1/C(=C\c2ccc(O)c(O)c2)N=C2CCCCCN12	12.6µM*	-18.1%[10 µM]	9.8%[9.22 µM]	u
O=C(NC1CCCCC1)C(c1cccnc1)N(C(=O)CCl)c1ccccc1Cl (stereo not drawn)	7.5%	-4.7%[10 µM]	u	5.1%
CC(=O)C1=C(c2ccc(Br)cc2)C(=O)c2ccccc2C1=O	u	-82.1%[10 µM]	5.01µM*	-10.9%
O=C1c2ccsc2SCCN1Cc1c(Cl)cccc1Cl	1.5%	-98.6%[10 µM]	22.4µM*	x
CC(C)NC(=S)N/N=C/c1cc(Br)ccc1O	25.1µM*	35.5%[10 µM]	u	u
CCCCN(CCCC)c1ncnc2nc[nH]c12	-5.6%	-32.7%	u	-5.5%
CCOC(=O)c1cnc2cc3c(cn2c1=O)CCCC3	u	-11.8%	18.1%	-1.1%
S=C(Nc1ccccc1)Nc1nc2ccccc2n1CCOc1ccc(Br)cc1	2.3%	u	20.2%[9.22 µM]	6.31µM*
COC(=O)Cc1sc(-c2ccccn2)nc1-c1ccccc1	u	1µM*	-5.0%	14.6%
SMILES	JMJD2E inh	HTT ATP protect	HttQ103 aggreg	L3MBTL1 inh
CCn1c(C)c(CS(=O)(=O)c2ccccc2)[nH]c1=O	28.2µM*	-165.9%	u	x
COc1ccc(Oc2cnc3ccccc3n2)cc1	-10.7%	-29.9%	11.2µM*	15.3%
Oc1ccc([C@@H]2CNCc3sccc32)cc1O	x	26.6%[1.9 µM]	x	x
CO[C@@]1(NC(=O)Cc2cccs2)C(=O)N2C(C(=O)O)=C(COC(N)=O)CS[C@@H]21	31.6µM*	x	24.0%	u
C=CCOC(=O)N[C@H](/C(C(=O)OC)=C(\C)NCc1ccccc1)c1ccc(C)cc1	4.1%	-4.3%	x	x
COc1ccc(S(=O)(=O)Nc2ccc(O)c3ccccc23)cc1	1.6%	15.4%[10 µM]	1.2%	28.2µM*
COc1ccc(C(=O)COC(=O)CNS(=O)(=O)c2ccc(C)cc2)cc1	2.7%	1.8%[10 µM]	25.1µM*	-4.6%
COC(=O)N1CCC2(CC1)CN(c1cccc(-c3ccccc3)c1)C2	x	-98.6%	x	x
COc1cccc([C@@H]2Oc3ccc(OC)cc3/C(=N/OC[C@@H](C)[C@H](OCc3ccccc3)C(C)C)[C@@H]2O)c1	x	-56.7%[10 µM]	x	x
c1cnc2c(-c3nccc4c3[nH]c3ccccc34)cccc2c1	7.1%	x	x	x
O=C(c1nnsc1S(=O)(=O)c1ccc(Cl)cc1)N1CCOCC1	4.2%	-161.4%	12.6µM*	-2.9%
CC[n+]1c(/C=C2\Sc3ccccc3N2C)ccc2cccc(C)c21	-21.9%	-87.7%[10 µM]	1µM*	-8.1%
O=c1cc(-c2ccccc2F)oc2ccccc12	-15.1%	10.9%[1.9 µM]	-24.5%	3.3%
CSc1nc(C)cc(OCC(=O)N/N=C/c2ccccc2O)n1	25.1µM*	u	u	1.0%
O=C(O)/C=C/C=C/c1ccccc1	-14.8%	x	x	x
CC(=O)N1CCN(c2ccc(NCc3ccccc3)cc2)CC1	-5.8%	-20.7%	5.9%	-4.8%
C/C(=N\N=C(N)N)c1cccc(Cl)c1	u	-183.2%	5.01µM*	-2.7%
O=C(O)CC1CCCc2ccccc2C1O (stereo not drawn)	6.3%	x	x	x
c1cc2c3c(cccc3c1)NC1(CCCCCC1)N2	3.55µM*	-29.5%[0.074 µM]	u	-4.2%
CCN1/C(=C/C=C/c2sc3ccccc3[n+]2CC)Sc2ccccc21	x	-97.1%	2µM*	28.2µM*
CS(=O)(=O)Nc1cccc(-c2ccc3ncnc(NCc4cccs4)c3c2)c1	x	-170.5%	x	x
Oc1cc2c(cc1O)[C@H]1c3ccc(O)c(O)c3OC[C@@]1(O)C2	3.55µM*	-8.2%[1.9 µM]	x	35.5µM*
Cc1cnc(C(=O)O)cn1	x	17.1%	-14.0%	x
O=C(O)C(NS(=O)(=O)c1cccc2cccnc12)c1ccccc1 (stereo not drawn)	x	-2.4%	x	x
O=C(/C=C\C=C/c1ccc2c(c1)OCO2)N1CCCCC1	u	-37.8%[40.3 µM]	x	x
SMILES	JMJD2E inh	HTT ATP protect	HttQ103 aggreg	L3MBTL1 inh
O=C(N/N=C/c1ccccc1)c1c(O)c2ccccc2[nH]c1=O	u	12.2%[10 µM]	22.4µM*	10.7%
Cc1c(C(=O)OCC[N+]2(C)CCCCC2)oc2ccccc12	25.1µM*	11.5%[10 µM]	3.6%[9.22 µM]	3.6%
O=C(N/N=C\c1ccccc1O)c1ccccc1O	5.01µM*	-70.6%[1.9 µM]	x	x
C=CCOC(=O)N[C@H](/C(C(=O)OC)=C(\C)NCc1ccccc1)c1ccc2c(c1)OCO2	-5.3%	-21.3%	x	x
CCC1=[N+](C)CCn2c(C)ccc21	-5.6%	-30.9%	-19.0%	x
O=C1[C@@H]2[C@H]3C(=CC[C@@H]2C(=O)N1Cc1ccccc1)C1(OCCCO1)[C@H]1O[C@@H]1[C@H]3O	x	-8.8%[10 µM]	x	x
COc1ccc(-c2cc(=O)c3cc(OC)ccc3o2)cc1	0.708µM*	-91.7%	11.3%	11.4%
COc1ccc(S(=O)(=O)/N=C2/NC(=O)/C(=C\c3ccco3)S2)cc1	0.0%	-3.6%[10 µM]	-16.0%	u
Oc1ccc(/C=N/Nc2nccnc2Cl)c(O)c1	u	-0.4%	-30.1%[9.22 µM]	x

Screens as filed in PubChem.
